Hits are enriched below; roughly 3.2% of the tested compounds scored in any of these assays.
Nrf2 activator – qHTS of Nrf2 Activators | AREc32 ARE-luciferase reporter (MCF7-derived line), luminescence, 24 h | 410,000 compounds, 0.31% hits | Potency, µM (series often up to 46.1 µM), inactives show at the top dose activation, most hits filed as activators; also: potency is read from the fitted curve at half-maximal effect; % of control where 0% means no effect; nearly all actives have a fitted effect of over 65% in size
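Quantitative high-throughput format: AREc32 reporter cells, 1000 per well, received compound by pin transfer and were incubated 24 hr at 37 deg C, 5% CO2, before Steady-Glo luminescence detection.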
Nrf2 block – Nrf2 qHTS screen for inhibitors; A549 ARE-Fluc reporter, luciferase luminescence, 18-24 h; Potency, µM (top dose mostly 46 µM), for the others: at the highest dose activity change, negative = inhibition, most hits filed as inhibitors; 360,000 compounds, 2.1% hits; also: potency is read from the fitted curve at half-maximal effect; % is scaled to controls: 0 for no effect and ±100 for the full control effect; nearly all actives have a fitted effect of over 60% in size
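Nrf2 function is reported as luminescence of an ARE-controlled luciferase in A549 cells. Compounds were tested at several concentrations, and a CellTiter-Fluor read on the same wells flagged cytotoxicity.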
IL-2 act – qHTS of IL-2 Activators; AID 652025, 2013; activation, % (series mostly up to about 46 µM); 360,000 compounds, 0.065% hits; IL-2 activation reporter assay, cell-based qHTS; stimulated with anti-CD3/CD4/CD28 beads; in transgenic mouse T cells; in the data active = activation above about 50%; inconclusive = mostly about 30% to 49%; also: 0% is about no effect
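EGFP and DsRed fluorescence is measured by plate cytometry in unstimulated transgenic mouse T cells exposed to compound for 60 minutes, then stimulated 18 hours at 37 degrees C with anti-CD3/anti-CD4 beads plus anti-CD28.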
BRCA1 expr act – qHTS Assay to Identify Small Molecule Activators of BRCA1 Expression. 380,000 compounds, 1.1% hits. Potency, µM (doses to about 46.1 µM), without a hit: top-dose activation, actives largely listed as activators. MCF7-BRCA1-FFLuc reporter, luminescence, 48 h; response scale: scaled: vehicle 0%, 10 µM genistein 100%; also: potency is read from the fitted curve at half-maximal effect; nearly all actives have a fitted effect of over 80% in size
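Luminescence from a BRCA1-driven firefly luciferase in MCF7 cells was the read-out, taken 15 min after substrate addition following 48 h compound exposure at 37 °C. Data were normalized to a 10 microM genistein control and DMSO vehicle.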
p53 reactivation – qHTS assay for re-activators of p53 using a Luc reporter. AID 504706, 2011. 320,000 compounds, 0.063% hits. H1299 p53-A138V BP100-luciferase reporter, luminescence, 24 h. Potency, µM (titrated, usually from 92.2 µM), without a hit: at the top dose activity change, positive = activation, actives largely listed as activators; also: potency is read from the fitted curve at half-maximal effect; % of control where 0% means no effect; nearly all actives have a fitted effect of over 45% in size
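p53-null H1299 cells stably carrying temperature-sensitive p53-A138V and a BP100-luciferase reporter were pinned with compounds (4-point, 1:5 series) and held 24 hrs at 37 deg C. Luminescence was read 10 min after detection reagent.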
A549 tox – Nrf2 qHTS screen for inhibitors: counterscreen for cytotoxicity; A549 ARE-Fluc cells, CellTiter-Fluor viability, 18-24 h; Potency, µM (titrated, usually from 46 µM), for the others: at the top dose activity change, negative = cytotoxicity, usual class: inhibitors; 390,000 compounds, 0.16% hits; AID 504648, 2011; also: potency is read from the fitted curve at half-maximal effect; % is scaled to controls: 0 for no effect and ±100 for the full control effect
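A549 ARE_Fluc cells in 5% FBS OPTI-MEM were exposed to compounds in concentration-response for 18-24 h at 37 deg C. Viability was read by CellTiter-Fluor fluorescence (Ex 405/Em 525) after 30 min, before the luciferase read.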
An asterisk follows results filed as active; [ ] = dose if it differs, or a comment. Unless noted, calls follow the shape of the dose curve; as a rule, active = well fitted curve in the direction sought with a large enough effect; inconclusive = small, poorly fitted or top-dose-only effect, or another doubt; inactive = no such curve, though single readings can be large; an effect the other way counts as inactive or inconclusive.

What do the screens show for `COc1ccc2c(c1)CC(NC(=O)Nc1ccc(Br)c(C)c1)CO2` (stereo unspecified)?
Nrf2 activator: 0%; A549 tox: -4%

How did O=S1(=O)N=C(Oc2ccc(Cl)cc2)c2ccccc21 do in these assays?
Nrf2 block: -1%[65.3 µM]; A549 tox: -4%[65.3 µM]

How did C=CCN1C(=O)/C(=C2/Sc3ccc(OC)cc3N2CC)SC1=S do in these assays?
Nrf2 activator: 0%; Nrf2 block: 1%; IL-2 act: 189*; BRCA1 expr act: -6%; p53 reactivation: 6%; A549 tox: -5%

What do the screens show for `CCc1ccc(C#CC2=CC(=O)CC(C)(C)C2)cc1`?
Nrf2 activator: inconclusive; IL-2 act: 1; BRCA1 expr act: 75%

How did CCN(CC)C(=O)c1ccc2c(c1)N(Cc1ccccc1F)C(=O)c1ccccc1S2=O (stereo unspecified) do in these assays?
Nrf2 activator: 0%; Nrf2 block: 9%; BRCA1 expr act: 22%; A549 tox: 7%

How did CC1CN(C(=O)c2cccc(S(=O)(=O)N3CCN(c4ccc(F)cc4)CC3)c2)CC(C)O1 (stereo unspecified) do in these assays?
Nrf2 activator: -1%; Nrf2 block: inconclusive; IL-2 act: -3; BRCA1 expr act: -17%; p53 reactivation: -11%; A549 tox: -8%

How did CCN1CCN(Cc2ccc(NC(=O)Nc3ccccc3Cl)cc2)CC1 do in these assays?
Nrf2 activator: -1%; Nrf2 block: inconclusive; IL-2 act: -2; BRCA1 expr act: inconclusive; p53 reactivation: 20µM*; A549 tox: -2%

How did O=C1CSC(=S)N1c1cccnc1 do in these assays?
Nrf2 activator: -1%; Nrf2 block: 15%; IL-2 act: 1; BRCA1 expr act: 15%; p53 reactivation: 0%; A549 tox: 2%

What do the screens show for `Nc1nc2c(C(=O)N3CCOCC3)nnn2c2ccccc12`?
Nrf2 activator: 0%; Nrf2 block: 18%; IL-2 act: -1; BRCA1 expr act: 2.8µM*; p53 reactivation: 1%; A549 tox: 0%

Results for Cc1cc(C)nc(SCC(=O)Nc2cccc(S(=O)(=O)N(C)C)c2)n1 ?
Nrf2 activator: 4%; Nrf2 block: 18µM*; IL-2 act: 0; BRCA1 expr act: -31%; p53 reactivation: 2%; A549 tox: -5%

How did CC(C)(C)C(=O)Nc1ccc2nc(SCC(=O)N3CCc4ccccc43)sc2c1 do in these assays?
Nrf2 activator: 1%; Nrf2 block: 28%; BRCA1 expr act: -25%; A549 tox: -2%

What do the screens show for `Cc1ccnc2ccc(F)cc12`?
BRCA1 expr act: 109%

Results for COc1cc(/C=N/N2CCOCC2)ccc1OCc1ccc(Cl)cc1 ?
Nrf2 activator: 5%; Nrf2 block: 27%; IL-2 act: -4; BRCA1 expr act: 2.2µM*; p53 reactivation: 1%; A549 tox: -3%

How did CC(Oc1ccc(Cl)cc1Cl)c1nc(-c2ccccn2)no1 (stereo unspecified) do in these assays?
Nrf2 activator: 1%; Nrf2 block: inconclusive; IL-2 act: -1; BRCA1 expr act: 11µM*; p53 reactivation: 18%; A549 tox: 6%

How did CCOC(=O)c1c(C)[nH]c(C(=O)OCC(=O)NC(C)(C)C)c1C do in these assays?
Nrf2 activator: 3%; Nrf2 block: 18µM*; IL-2 act: 0; BRCA1 expr act: -2%; p53 reactivation: -1%; A549 tox: -10%

What do the screens show for `CCN(C(=O)COC(=O)/C=C/c1ccc(Cl)c(Cl)c1)c1c(N)n(Cc2ccccc2)c(=O)[nH]c1=O`?
Nrf2 activator: 0%; Nrf2 block: 15µM*; IL-2 act: -1; BRCA1 expr act: -60%; A549 tox: -14%

How did O=C(NN=C1CCN(Cc2ccccc2)CC1)c1ccccc1O do in these assays?
Nrf2 activator: 2%; Nrf2 block: 4%; IL-2 act: -1; BRCA1 expr act: -11%; p53 reactivation: 8%; A549 tox: -1%

Results for CCC(=O)Nc1nc2ccccc2n1Cc1ccc(Cl)cc1 ?
Nrf2 activator: -2%; Nrf2 block: 21µM*; IL-2 act: -1; BRCA1 expr act: -32%; p53 reactivation: 0%; A549 tox: -7%

What do the screens show for `COc1cc(/C=N/N=C(/N)c2nonc2N)cc(Br)c1OCc1cccc(C)c1`?
Nrf2 activator: 0%; Nrf2 block: 21µM*; IL-2 act: -1; BRCA1 expr act: -24%; p53 reactivation: -1%; A549 tox: -21%

Results for c1ccc(-c2ccc(OCCOCCn3cncn3)cc2)cc1 ?
Nrf2 activator: 4%; Nrf2 block: 0%; IL-2 act: -1; BRCA1 expr act: 7.1µM*; p53 reactivation: inconclusive; A549 tox: -2%

How did CCOC(=O)N1CCN(c2ncnc3c2[nH]c2ccc(F)cc23)CC1 do in these assays?
Nrf2 activator: 3%; Nrf2 block: 15µM*; IL-2 act: -1; BRCA1 expr act: -53%; p53 reactivation: -21%; A549 tox: -14%

How did C/C(=N\Nc1ccc2nncn2n1)c1ccco1 do in these assays?
Nrf2 activator: inconclusive; Nrf2 block: -8%; IL-2 act: 1; BRCA1 expr act: 1%; p53 reactivation: 4%; A549 tox: 3%

How did Cc1csc(NC(=O)c2ccccc2)n1 do in these assays?
Nrf2 activator: 6%; Nrf2 block: inconclusive; IL-2 act: -2; BRCA1 expr act: 3.2µM*; p53 reactivation: 6%; A549 tox: 10%

Results for CN(C)S(=O)(=O)c1ccc(NC(=O)N2CCN(c3cccc(C(F)(F)F)c3)CC2)cc1 ?
Nrf2 activator: 0%; Nrf2 block: 23µM*; IL-2 act: -2; BRCA1 expr act: -73%; p53 reactivation: -11%; A549 tox: inconclusive

Results for CN(Cc1ccccc1)/[N+]([O-])=N/Oc1ccc([N+](=O)[O-])cc1[N+](=O)[O-] ?
BRCA1 expr act: -47%

How did O=[N+]([O-])c1cc(CN2CCOCC2)c2cccnc2c1O do in these assays?
Nrf2 activator: 1%; Nrf2 block: 23µM*; IL-2 act: -1; BRCA1 expr act: -7%; p53 reactivation: -1%; A549 tox: inconclusive

What do the screens show for `COc1ccccc1NS(=O)(=O)c1ccc(C(=O)N2CCCC(C)C2)cc1` (stereo unspecified)?
Nrf2 activator: 0%; Nrf2 block: 8%; IL-2 act: 1; BRCA1 expr act: 0%; p53 reactivation: -11%; A549 tox: -6%

What do the screens show for `Cc1cc(N2CCOCC2)ccc1/C=C1\SC(=O)N(C(C)C)C1=O`?
Nrf2 activator: 3%; Nrf2 block: 20%; IL-2 act: inconclusive; BRCA1 expr act: inconclusive; p53 reactivation: 15%; A549 tox: -16%

Screens as filed in PubChem BioAssay.
